Sampled rows, rich in hits. Any-hit rate of the full collection: about 3%.
C2C12 statin – suppressors of statin myotoxicity in C2C12 myotubes, primary screen, cell-based, single point, plate reader | rescue of ATP level, % at 7.49 µM | C2C12 myotubes + simvastatin, ATP luminescence, 48 h; scaled: DMSO 0, geranylgeraniol control 100 | 330,000 tested, 0.78% active;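 active = mean ATP rescue above about 67%, or every replicate alone reaching that limit, limit read from the data, passing the limit was not always enough; inconclusive = no clear call, values can overlap the other calls; inactive = mean under the limit and some replicate under it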;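 also: myotubes were challenged with 10 µM simvastatin during compound exposure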
esBAF inh – Bmi1 luciferase reporter increase in mESCs, primary screen, esBAF inhibitor project, mouse ES cells, Bmi1 luciferase knock-in, single point; 24 h; 100% = twice the neutral-well signal; reporter increase, % at 12.5 µM; 350,000 tested, 2% active; in the data active = activation above about 40%; inconclusive = no clear call, values can overlap the other calls;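 also: 0% = median of the plate's neutral control wells and 100% = double that signal; a rise in the Bmi1 reporter signal indicates esBAF inhibition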
MITF TRPM1 HTS – activators of MITF-driven TRPM1 promoter reporter, primary screen, cell-based, SK-MEL-5, luciferase, single point | SK-MEL-5 TRPM1-promoter luciferase, 24 h; % of positive control, neutral wells = 0 | activation, % at 12.5 µM | 300,000 tested, 0.75% active | AID 588334, 2011;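 active = mean activation of at least 80% with every replicate also reaching 80%; inconclusive = mean reaches 80% but some replicate falls short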;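 also: 0% = neutral control wells and 100% = parthenolide positive control wells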
Wnt bcat act – Wnt/beta-catenin pathway activators, primary screen, cell-based, plate reader, single point; Wnt/beta-catenin reporter cell assay, activator; activation, % at 9.35 µM; 300,000 tested, 1.2% active; in the data active = activation above about 30%, passing the limit was not always enough; inconclusive = no clear call, values can overlap the other calls;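 also: 0% = neutral control wells and 100% = positive control wells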
Starred values were filed as active, the others as inactive; ? = inconclusive; . = no result shown.

SMILES	C2C12 statin	esBAF inh	MITF TRPM1 HTS	Wnt bcat act
Cc1cccc(NC(=O)c2cccc([N+](=O)[O-])c2O)c1C	.	.	65.2	49.0*
CCN(CC(=O)Nc1ccc2c(c1)OCCO2)C(=O)c1cc(Cl)nc2ccccc12	2.3	0.7	5.7	-1.8
CCOC(=O)Nc1cccc2ccccc12	30.6	5.9	15.2	-0.1
Oc1ccc(/C=C/c2ccc3cccc(O)c3n2)cc1Br	2.0	77.4*	43.7	14.5
COc1ccc(-c2csc(NC(=O)C3=COCCO3)n2)cc1OC	4.0	65.5*	73.6	35.2*
Cc1ccc(-c2csc(NC(=O)COC(=O)c3cccc(S(=O)(=O)N4CCOCC4)c3)n2)cc1	.	.	.	45.1*
O=C(C[C@H]1C[C@H]2c3cc(NC(=O)NC4CCCC4)ccc3O[C@H]2[C@@H](CO)O1)NC1CCCCC1	6.9	2.6	.	.
COc1ccc(CN2C[C@H](C)[C@@H](OC)CN(C)C(=O)c3ccc(NC(=O)c4nc5ccccc5s4)cc3OC[C@@H]2C)cc1	19.3	31.3	.	.
COc1cccc(NC(=O)C(=O)NCC2CCCN2S(=O)(=O)c2ccccc2)c1 (stereo unspecified)	1.4	78.8*	157.8*	43.4*
O=C(Nc1ccccc1)C1=C[C@H](c2ccc3c(c2)OCO3)C[C@H](OCCCCO)O1	18.7	47.6*	29.9	10.2
CN(c1nc(-c2ccccc2)cs1)C1CCS(=O)(=O)C1 (stereo unspecified)	0.4	74.6*	44.6	6.7
CCC(=O)Nc1c(C(=O)Nc2cccc(OC)c2)oc2ccccc12	1.7	42.7*	74.0	.
O=[N+]([O-])c1cccc(-c2nc(-c3ccncc3)no2)c1	19.4	35.0	42.9	0.3
COc1ccc(NC(=O)CN(C)C(=O)c2ccc3c(c2)CC(c2ccccc2)OC3=O)cc1 (stereo unspecified)	-5.0	5.8	.	-0.9
CCCCn1c(C(C)NC(=O)c2cccs2)nc2ccccc21 (stereo unspecified)	134.8*	-3.8	-7.2	-2.8
O=C(C[C@@H]1C=C[C@@H](NC(=O)Cc2cccnc2)[C@H](CO)O1)Nc1ccccc1	-4.8	6.2	.	.
O=C(Nc1cccc2ccccc12)OCc1ccccc1	8.1	61.3*	48.3	4.0
C[C@@H]1CN([C@@H](C)CO)C(=O)c2cc(C#Cc3ccccc3F)cnc2O[C@@H]1CN(C)C(=O)Cc1cccnc1	12.1	4.5	.	.
C[C@H](CO)N1C[C@H](C)[C@H](CN(C)Cc2ccc(Oc3ccccc3)cc2)Oc2cc(-c3ccncc3)ccc2S1(=O)=O	-71.0	-19.4	.	.
O=[N+]([O-])c1cccc(-c2nnc(-c3ccc4c(c3)OCO4)o2)c1	.	.	22.1	-1.8
C=CCSc1n[nH]c(-c2ccc(OCCC)cc2)n1	-4.4	73.7*	92.1*	21.4
CNC[C@H]1Oc2ncc(/C=C/c3ccccc3)cc2C(=O)N([C@@H](C)CO)C[C@H]1C	-4.2	-23.7	.	.
CCC(=O)N/C(N)=N/c1nc(C)c2cc(OC)ccc2n1	25.0	55.2*	68.5	.
CC(C)NC(=O)c1ccc2c3n(nc2c1)-c1ccccc1CO3	-40.9	-45.0	-13.1	17.6
COC(=O)C[C@@H]1CC[C@@H]2[C@H](COc3ccc(NC(=O)Nc4cccc(Cl)c4)cc3C(=O)N2C)O1	-1.8	-1.1	.	.
SMILES	C2C12 statin	esBAF inh	MITF TRPM1 HTS	Wnt bcat act
CO[C@H]1CN(C)C(=O)c2cc(NC(=O)C3CC3)ccc2OC[C@@H](C)N(C(=O)c2cnccn2)C[C@H]1C	2.3	0.5	.	.
CN(Cc1ccccc1)S(=O)(=O)c1ccc(Cl)c(C(=O)NCCCN2CCCC2=O)c1	10.9	-3.2	-31.4	-2.1
COc1ccccc1CNc1nc(C)c(C(=O)N(C)C)s1	-14.7	1.6	-4.2	-0.3
O=C(COC(=O)c1cnccn1)c1ccc(Br)cc1	-4.2	-5.2	7.5	.
C[C@H](NC(=O)C[C@H]1C=C[C@@H](NC(=O)CN2CCOCC2)[C@H](CO)O1)c1ccccc1	4.4	-0.8	.	.
CC(C)c1nnc(NC(=O)c2cccc(NC(=O)C(F)(F)F)c2)s1	.	.	49.6	35.4*
CN(CCC#N)C(=O)COC(=O)c1c2c(nc3ccccc13)/C(=C\c1ccco1)CC2	-5.4	55.5*	31.1	-2.1
CCCCOc1ccc(-c2ncc(Cl)cn2)cc1	10.3	86.0*	105.1*	-2.1
Cc1noc(C)c1NC(=O)N(C)C[C@H]1Oc2ccc(NC(=O)CCN3CCOCC3)cc2CC(=O)N([C@@H](C)CO)C[C@@H]1C	-1.2	-1.9	.	.
CCN=c1scc(-c2ccccc2)n1/N=C/c1ccccn1	.	.	8.3	.
CCOC(=O)c1ccc2[nH]c(C)c(C)c2c1	3.7	58.5*	36.4	.
Cc1ccc(COc2ccccc2C(=S)N2CCCC2)cc1	5.3	54.9*	18.6	1.7
O=C(Nc1cccc2ccccc12)c1ccc(F)cc1	1.3	35.1	18.8	7.2
c1ccc(CN2CCN(c3nc4ccccc4s3)CC2)cc1	1.9	?	77.5	40.2*
OC(c1cccc(OCc2ccccc2)c1)c1nnc(-c2ccccc2)o1 (stereo unspecified)	145.8*	12.8	-7.1	0.5
COC(=O)C(C)N1C(=O)S/C(=C\c2ccc(-c3ccc(C(=O)O)cc3C)o2)C1=O (stereo unspecified)	-1.0	71.0*	36.0	7.3
COCC(=O)Nc1c(C(=O)Nc2ccc3c(c2)OCCO3)oc2ccccc12	-25.6	9.1	91.6*	18.2
COC(=O)C(C)N1C(=O)S/C(=C/c2cc(C)n(-c3ccccn3)c2C)C1=O (stereo unspecified)	-2.9	-8.8	20.2	57.0*
Cn1c(NCCc2ccncc2)nc2cc(-c3ccccc3)sc2c1=O	-6.2	56.4*	.	-1.0
COc1ccc(-c2nc3n(c2C)Cc2ccccc2-3)cc1	.	.	.	46.2*
c1ccc(-n2ncc3c(N4CCCCC4)ncnc32)cc1	-21.7	-72.5	-15.6	-1.6
CCOC(=O)c1sc(NC(=O)c2ccccc2OCC)nc1C	.	.	18.5	6.4
O=C(NCC1CC1)c1ccc2c3n(nc2c1)-c1ccccc1CO3	-19.1	4.5	44.4	45.9*
C[C@H]1CN([C@@H](C)CO)C(=O)c2cccc(NC(=O)C3CCCCC3)c2O[C@H]1CN(C)S(=O)(=O)c1ccccc1	-85.4	-1.0	.	.
CC1CCCC(NC(=O)c2cccs2)C1C (stereo unspecified)	-1.1	42.6*	20.0	2.7
SMILES	C2C12 statin	esBAF inh	MITF TRPM1 HTS	Wnt bcat act
Cc1cccc(Nc2nc(-c3ccc(F)c(C)c3)cs2)n1	-3.5	57.6*	66.2	45.7*
COc1ccc(-c2cnc3c(c2)C(=O)N([C@H](C)CO)C[C@H](C)[C@H](CN(C)Cc2cccc(C)c2)O3)cc1	9.7	-6.1	.	.
Cc1cc(C)n(CC(O)COc2ccc(Cl)cc2)n1 (stereo unspecified)	1.7	3.7	.	1.3
CO[C@H]1CN(C)C(=O)c2cc(NS(=O)(=O)c3ccccc3)ccc2OC[C@H](C)N(Cc2cccnc2)C[C@H]1C	5.4	2.0	.	.
O=C(Nc1ccc(F)cc1)c1cc2ccccc2o1	9.0	46.6*	44.8	15.5
C[C@H]1CN([C@@H](C)CO)S(=O)(=O)c2ccc(C#CCN(C)C)cc2O[C@H]1CN(C)Cc1ccc(F)cc1	-8.6	-4.8	.	.
C[C@H]1CN([C@@H](C)CO)S(=O)(=O)c2ccc(C3=CCCC3)cc2O[C@H]1CN(C)C(=O)CC1CC1	17.7	10.6	.	.
C[C@@H]1CN([C@@H](C)CO)C(=O)Cc2cc(NC(=O)CCCCCC(=O)Nc3ccccc3N)ccc2O[C@H]1CN(C)Cc1ccc(-c2ccccc2)cc1	94.0*	25.2	.	.
Cc1ccc(NC(=O)C(=S)NCc2ccco2)cc1	135.4*	23.3	.	3.3
